Molecules are shown by their SMILES. Active and inactive are the calls of the source. Unless noted, no rule for the calls is given here.

A short description of test [1]: resazurin metabolic signal in HepG2 cells – cell-based, resazurin fluorescence, 24 h, PK04 Diversity Set, profiling panel (AID 1172). Also: test concentration not given here. The following applies: HepG2 viability, higher = more signal.
Test [2] in a line: budding yeast growth changes without added modifier – OD600, strain BY4716, 24 h, basal condition, primary screen (AID 1173). The following applies: S. cerevisiae BY4716 growth, OD600, 24 h; higher = more signal, called active from +8 up or from −8 down.
The nature of test [3]: viability profiling in MM1S myeloma cells – cell-based, resazurin fluorescence, basal, 24 h, PK04 Diversity Set, profiling panel (AID 1174).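 Also: MM1S multiple myeloma cell line; test concentration not given here.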 The following applies: higher = more signal, called active from +8 up or from −8 down. A general note: Alamar Blue is a resazurin reagent that responds to reducing activity.
The target of test [4] is Dihydroorotate dehydrogenase (quinone), mitochondrial (Plasmodium falciparum (isolate 3D7)) (UniProt Q08210). Description: inhibition of P. falciparum DHODH – biochemical, C-terminal His tag, absorbance 600 nm, primary screen (AID 1175).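 Also: recombinant parasite enzyme with a five histidine tag at its C terminus; test concentration not given here.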 The following applies: PfDHODH enzyme, DCIP absorbance 600 nm; higher = more signal, called active from +8 up or from −8 down.
Sequence of Dihydroorotate dehydrogenase (quinone), mitochondrial (Plasmodium falciparum (isolate 3D7)) (Q08210 whole entry, looked up): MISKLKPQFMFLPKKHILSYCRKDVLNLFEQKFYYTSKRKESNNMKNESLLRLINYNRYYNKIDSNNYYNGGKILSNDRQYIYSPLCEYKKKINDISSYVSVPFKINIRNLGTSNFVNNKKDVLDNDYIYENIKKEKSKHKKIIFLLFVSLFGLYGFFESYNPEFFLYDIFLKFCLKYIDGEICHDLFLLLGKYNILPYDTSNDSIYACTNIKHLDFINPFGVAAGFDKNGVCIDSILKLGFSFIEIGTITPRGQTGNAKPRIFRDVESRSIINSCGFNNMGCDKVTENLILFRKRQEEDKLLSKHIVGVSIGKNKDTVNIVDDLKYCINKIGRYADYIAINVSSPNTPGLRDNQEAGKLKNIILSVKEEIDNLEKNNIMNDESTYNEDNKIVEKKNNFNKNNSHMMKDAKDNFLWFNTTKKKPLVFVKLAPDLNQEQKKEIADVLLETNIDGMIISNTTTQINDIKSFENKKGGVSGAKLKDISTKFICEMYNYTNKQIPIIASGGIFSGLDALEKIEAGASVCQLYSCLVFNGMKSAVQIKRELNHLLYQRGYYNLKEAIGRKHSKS
A short description of test [5]: inhibition of PAO1 biofilm formation – strain PAO1, LB-PBS medium, absorbance 600 nm, primary screen (AID 1176). Also: test concentration not given here. The following applies: P. aeruginosa PAO1 growth/biofilm, A600, 12 h; higher = more signal.
Test [6] is described as follows: growth modulation of vineyard yeast isolate – strain RM11-1a, OD600, basal, 24 h, primary screen (AID 1177).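 Also: cultures grown under basal conditions with no added stressor; test concentration not given here.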 The following applies: S. cerevisiae RM11-1a growth, OD600, 24 h; higher = more signal, called active from +8 up or from −8 down.
Test [7] can be described thus: growth of efflux-deficient E. coli DRC39 – strain DRC39, OD650, 24 h, E. coli filamentation inducers, primary screen (AID 1178).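 Also: growth measured as culture turbidity by optical density at 650 nm; test concentration not given here.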 The following applies: E. coli DRC39 acrAB, higher = more signal, called active from +8 up or from −8 down.
Test [8] is described as follows: growth of efflux-deficient E. coli DRC39 – strain DRC39, OD650, 48 h, E. coli filamentation inducers, primary screen (AID 1179).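 Also: screen aims at cell division blockers that make cells filament.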 The following applies: E. coli DRC39 delta-acrAB growth, higher = more signal, called active from +8 up or from −8 down.
Test [9] is described as follows: viability profiling in RPMI8226 myeloma cells – cell-based, resazurin fluorescence, basal, 24 h, PK04 Diversity Set, profiling panel (AID 1180).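 Also: RPMI8826 multiple myeloma cell line at 5000 cells per well; test concentration not given here.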 The following applies: higher = more signal.
In test [10] the target is E3 ubiquitin-protein ligase XIAP (Homo sapiens) (UniProt P98170). Description: small molecules binding XIAP protein – biophysical, small-molecule microarray, fluorescence 635 nm, primary screen (AID 1181).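 Also: score merges 667 nm emission and signal to noise over triplicate slides.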 The following applies: higher = more signal.
Sequence of E3 ubiquitin-protein ligase XIAP (Homo sapiens) (P98170 whole entry, looked up): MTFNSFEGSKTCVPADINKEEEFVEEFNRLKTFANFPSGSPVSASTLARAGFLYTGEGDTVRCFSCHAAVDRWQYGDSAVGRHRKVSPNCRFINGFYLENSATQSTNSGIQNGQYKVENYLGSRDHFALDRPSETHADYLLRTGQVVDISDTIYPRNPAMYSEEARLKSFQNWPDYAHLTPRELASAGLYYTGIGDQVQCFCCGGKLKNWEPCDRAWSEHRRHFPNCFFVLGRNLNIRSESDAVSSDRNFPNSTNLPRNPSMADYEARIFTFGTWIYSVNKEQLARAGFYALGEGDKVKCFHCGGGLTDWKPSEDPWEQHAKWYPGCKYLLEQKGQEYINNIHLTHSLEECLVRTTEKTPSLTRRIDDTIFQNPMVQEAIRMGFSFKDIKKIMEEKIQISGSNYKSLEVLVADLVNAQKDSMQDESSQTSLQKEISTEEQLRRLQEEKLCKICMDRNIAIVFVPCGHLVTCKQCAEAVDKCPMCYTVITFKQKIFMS

For `CCN1C(=O)[C@H]2[C@H]3[C@H](O)[C@H](O)CC(=NOCc4ccccc4)[C@H]3CC[C@H]2C1=O`, the z-score in test [1] was -0.322; in test [2], -0.0753 (inactive); in test [3] it was -0.344 (inactive); in test [5], 0.164 (inactive); in test [6] it was -0.889 (inactive); in [7], 0.114 (inactive). For the same compound, the z-score was 0.293 (inactive) in test [8] and -0.855 in [9]. In addition, the composite z-score is -0.422 (inactive) in test [4] and 0.0785 in [10].
For the compound `O=C1[C@H]2[C@H]3[C@H](O)[C@H](O)CC(=NOCc4ccccc4)[C@H]3CC[C@H]2C(=O)N1c1cccc(Oc2ccccc2)c1`, the z-score in [1] was 1.44; in [2], -0.47 (inactive); in test [3], 0.968 (inactive); in test [5], -0.131 (inactive); in [6] it was -0.0244 (inactive); in [7], 0.416 (inactive). In addition, the figures for the z-score in test [8] and in test [9] were -0.482 (inactive) and 0.564, respectively. For the same compound, the composite z-score is -0.278 (inactive) in [4] and -0.193 in test [10].
`C#C[C@@H]1Oc2ccccc2S(=O)(=O)N2CCC[C@H]12`: the z-score in test [1] is -0.768; in [2], -2.6 (inactive); in [3], -0.46 (inactive); in test [5], 0.0359 (inactive); in test [6], 0.494 (inactive); in test [7] it was -0.689 (inactive). The results for the z-score in [8] and in test [9] were -0.816 (inactive) and -0.776, respectively. Also, the values for the composite z-score in [4] and in test [10] were 0.515 (inactive) and -0.38, respectively.
Turning to `C[C@@H](c1ccccc1)N1C(=O)[C@H]2[C@H]3[C@H](O)C=CC(=O)[C@@H]3CC[C@H]2C1=O`, the z-score in [1] was -0.0507; in test [2], -0.697 (inactive); in test [3], 0.711 (inactive); in [5], -0.319 (inactive); in test [6] it was -0.701 (inactive); in test [7], 0.0826 (inactive). The z-score in test [8] is -0.286 (inactive); in test [9], 0.982. Besides, the composite z-score in [4] was -0.366 (inactive); in test [10], 0.126.
With `CN1C(=O)[C@@]2(CCC(=O)OC(C)(C)C)N=C(c3ccc(OCCCO)cc3)O[C@H]2c2ccccc21`, the z-score in [1] was 0.761; in test [2] it was -1.04 (inactive); in test [3] it was -1.82 (inactive); in test [5], 0.0279 (inactive); in test [6], -0.177 (inactive); in [7], 1.2 (inactive). Also, the z-score in test [8] was 0.767 (inactive); in test [9], -1.99. Moreover, the composite z-score in test [4] is -0.281 (inactive); in test [10], 0.169.
In the case of `O=C1C[C@@H](O)[C@@H](O)[C@@H]2[C@@H]3C(=O)N(c4cccc(Oc5ccccc5)c4)C(=O)[C@@H]3CC[C@@H]12`, the z-score in [1] was -0.165; in [2] it was -0.208 (inactive); in test [3], 0.207 (inactive); in [5] it was -0.708 (inactive); in test [6] it was -0.25 (inactive); in test [7], -0.65 (inactive). Also, the z-score in test [8] was -0.644 (inactive); in test [9], -0.0298. Besides, the composite z-score in [4] is -0.453 (inactive); in test [10], -0.102.
For `CCc1cc2c(nc1CC)CCN(CCC(C)=NO[C@@H](C)c1cc(-c3c(C)cc(C)cc3C)no1)C2`, the z-score in [1] is -0.0169; in test [2], -2.75 (inactive); in test [3], -0.433 (inactive); in [5], 0.903 (inactive); in test [6], 0.526 (inactive); in test [7] it was 0.416 (inactive). Besides, the z-score is 0.566 (inactive) in test [8] and 0.374 in test [9]. The composite z-score in test [4] was -0.0406 (inactive); in test [10], 0.19.
As to `CC(C)=NOCc1cccc(-c2cc(-c3ccccc3)no2)c1`, the z-score in test [1] is -0.714; in test [2], 0.671 (inactive); in [3], -0.862 (inactive); in test [5] it was 0.475 (inactive); in [6], -0.39 (inactive); in test [7], 1.19 (inactive). Further, the results for the z-score in [8] and in [9] were -1.41 (inactive) and -0.975, respectively. Also, the composite z-score in test [4] is -0.502 (inactive); in test [10] it was -0.288.
With `COC(=O)[C@H](C)NC(=O)CCC1CC(OC(=O)NCc2cccc3ccccc23)CC2(CCCC(COC(=O)NCC3CCCCC3)O2)O1` (stereo not given in full), the z-score in [1] is 1.14; in test [2], -0.201 (inactive); in test [3] it was 0.486 (inactive); in test [5] it was -0.127 (inactive); in test [6], 0.617 (inactive); in test [7], 0.0476 (inactive). The z-score was -0.399 (inactive) in test [8] and 1.23 in test [9]. For the same compound, the composite z-score in test [4] was -0.533 (inactive); in [10], -0.02.
On to `CC(=O)OC[C@H]1O[C@H](CCON=C(C)CCN2CCc3nc(-c4ccccc4)c(-c4ccccc4)cc3C2)C=C[C@@H]1OC(C)=O`, for which the z-score in test [1] was 0.0962; in test [2], -0.0567 (inactive); in [3], -0.91 (inactive); in test [5] it was 0.441 (inactive); in [6], -0.64 (inactive); in [7], 0.304 (inactive). Also, the results for the z-score in test [8] and in test [9] were -0.545 (inactive) and 0.28, respectively. Also, the results for the composite z-score in test [4] and in [10] were -0.439 (inactive) and 0.275, respectively.
Take `N#Cc1ccc(NN2C(C(O)c3cccc4ccccc34)C=CC3C(=O)N(c4ccccc4)C(=O)C32)cc1` (stereo not given): the z-score in [1] is -0.707; in test [2], 0.185 (inactive); in test [3], -0.605 (inactive); in [5], 0.487 (inactive); in test [6], 0.806 (inactive); in test [7] it was -0.586 (inactive). In addition, the z-score in [8] is 0.434 (inactive); in test [9], -0.28. The figures for the composite z-score in test [4] and in [10] were 0.199 (inactive) and 0.0791, respectively.
With `CCOC(=O)C[C@H]1[C@H](OC(=O)c2ccc(C(=O)c3ccccc3)cc2)[C@@H](NC(=O)c2ccc(-c3ccccc3)cc2)c2cc(OCCCO)ccc2N1C(=O)c1ccc2ccccc2n1`, the z-score in test [1] was 0.206; in [2], -1.1 (inactive); in test [3] it was 0.38 (inactive); in test [5] it was -0.0998 (inactive); in test [6], -0.0276 (inactive); in test [7], 0.254 (inactive). The z-score in test [8] is 1.23 (inactive); in test [9], 0.909. Also, the composite z-score is -1.69 (inactive) in test [4] and 0.119 in test [10].
Turning to `[N-]=[N+]=NCc1ccccc1C[C@]1(C(=O)NCc2ccccc2)N=C(c2ccc(OCCCO)cc2)O[C@H]1c1ccccc1N=[N+]=[N-]`, the z-score is -0.269 in test [1]; 0.316 (inactive) in test [2]; -1.53 (inactive) in test [3]; 1.68 (inactive) in test [5]; -0.204 (inactive) in [6]; 0.82 (inactive) in test [7]. Besides, the z-score in test [8] was -0.0271 (inactive); in [9] it was -2.15. For the same compound, the composite z-score was 0.294 (inactive) in test [4] and -0.22 in test [10].

For the origin of these results see PubChem BioAssay.
